According to the supplement of paper PMC11732987, “Enantioselective OTUD7B fragment discovery through chemoproteomics screening and high-throughput optimisation” (Communications Chemistry, 2025):

How the values were obtained:
Test in all cases: log2 ratio of Biotin-Ahx-Ub-VS probe labelling (fragment/DMSO); higher = less target engagement (more negative = stronger competition), active = hit call of the paper (q ≤ 0.05, log2 ratio ≤ -1)
Details in all cases: compound concentration: 200 uM; treatment time: 3 h
[1] = target: T1, USP19 (UniProt O94966)
T1 sequence (whole entry): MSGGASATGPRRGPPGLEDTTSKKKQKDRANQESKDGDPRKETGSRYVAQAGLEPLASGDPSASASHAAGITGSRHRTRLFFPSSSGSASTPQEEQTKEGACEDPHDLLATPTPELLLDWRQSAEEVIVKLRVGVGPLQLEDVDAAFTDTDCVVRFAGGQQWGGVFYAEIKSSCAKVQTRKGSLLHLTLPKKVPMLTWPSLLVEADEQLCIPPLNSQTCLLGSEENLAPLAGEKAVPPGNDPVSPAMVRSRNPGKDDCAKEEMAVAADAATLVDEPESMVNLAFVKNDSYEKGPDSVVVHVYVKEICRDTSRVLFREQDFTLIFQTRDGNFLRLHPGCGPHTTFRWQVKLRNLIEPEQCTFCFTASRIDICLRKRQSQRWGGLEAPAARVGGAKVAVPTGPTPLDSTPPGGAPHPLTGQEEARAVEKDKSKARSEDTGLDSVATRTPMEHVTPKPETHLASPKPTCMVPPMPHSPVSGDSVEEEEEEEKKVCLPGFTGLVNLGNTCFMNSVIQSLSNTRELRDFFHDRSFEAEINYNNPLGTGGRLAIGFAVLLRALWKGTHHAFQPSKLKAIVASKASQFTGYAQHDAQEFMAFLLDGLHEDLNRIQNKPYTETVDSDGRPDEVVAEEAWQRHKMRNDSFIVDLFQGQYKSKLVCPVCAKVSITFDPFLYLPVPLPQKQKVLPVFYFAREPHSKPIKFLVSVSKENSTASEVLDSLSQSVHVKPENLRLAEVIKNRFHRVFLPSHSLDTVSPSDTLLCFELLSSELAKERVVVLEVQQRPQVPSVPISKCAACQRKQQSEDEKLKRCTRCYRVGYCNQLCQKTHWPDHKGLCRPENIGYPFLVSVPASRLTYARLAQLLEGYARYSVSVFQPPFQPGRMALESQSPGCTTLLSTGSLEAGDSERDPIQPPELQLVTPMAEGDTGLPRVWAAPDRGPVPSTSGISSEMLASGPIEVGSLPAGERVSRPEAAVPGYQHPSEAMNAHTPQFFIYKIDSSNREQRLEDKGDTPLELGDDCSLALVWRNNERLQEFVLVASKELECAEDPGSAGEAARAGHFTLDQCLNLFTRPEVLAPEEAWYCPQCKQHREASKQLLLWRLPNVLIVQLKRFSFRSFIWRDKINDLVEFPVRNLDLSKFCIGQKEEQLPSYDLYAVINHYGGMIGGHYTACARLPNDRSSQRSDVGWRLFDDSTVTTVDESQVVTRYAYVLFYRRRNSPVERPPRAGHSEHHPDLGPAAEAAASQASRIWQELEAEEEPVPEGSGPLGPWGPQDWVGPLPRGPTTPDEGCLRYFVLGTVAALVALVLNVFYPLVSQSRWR
Summary of the method: (§1)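 HEK293T lysate in Tris/CHAPS/IGEPAL buffer with protease inhibitors (495 µg per sample) was given fragment at 200 µM or vehicle for 3 h, in triplicate. It then received Biotin-Ahx-Ub-VS at 0.5 µM final for 1 h. Labelled DUBs were NeutrAvidin-enriched, digested with LysC and trypsin, and run by diaPASEF LC-MS/MS. Values are average log2 fragment/vehicle ratios by unpaired t-test on global-median-normalised Spectronaut quantities of proteins with ≥2 unique peptides.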

[2] = target: T2, USP22 (UniProt Q9UPT9)
T2 sequence (whole entry): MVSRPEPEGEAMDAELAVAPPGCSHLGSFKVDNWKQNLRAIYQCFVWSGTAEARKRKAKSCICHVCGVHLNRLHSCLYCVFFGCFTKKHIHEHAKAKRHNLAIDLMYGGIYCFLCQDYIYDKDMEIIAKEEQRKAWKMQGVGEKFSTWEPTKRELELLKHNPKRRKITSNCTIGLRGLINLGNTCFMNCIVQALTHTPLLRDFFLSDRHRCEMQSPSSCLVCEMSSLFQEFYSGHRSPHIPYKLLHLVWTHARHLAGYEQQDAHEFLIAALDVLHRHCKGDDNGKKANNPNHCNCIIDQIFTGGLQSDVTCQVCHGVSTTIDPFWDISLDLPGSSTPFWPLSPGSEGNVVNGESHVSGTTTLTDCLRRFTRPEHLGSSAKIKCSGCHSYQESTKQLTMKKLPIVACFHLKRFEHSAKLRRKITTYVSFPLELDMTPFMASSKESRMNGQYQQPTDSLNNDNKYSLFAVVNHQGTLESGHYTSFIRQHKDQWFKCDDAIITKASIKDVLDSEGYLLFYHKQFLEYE
Summary of the method: as §1

[3] = target: USP24 (UniProt Q9UPU5)
Summary of the method: as §1

[4] = target: T3, USP25 (UniProt Q9UHP3)
T3 sequence (whole entry): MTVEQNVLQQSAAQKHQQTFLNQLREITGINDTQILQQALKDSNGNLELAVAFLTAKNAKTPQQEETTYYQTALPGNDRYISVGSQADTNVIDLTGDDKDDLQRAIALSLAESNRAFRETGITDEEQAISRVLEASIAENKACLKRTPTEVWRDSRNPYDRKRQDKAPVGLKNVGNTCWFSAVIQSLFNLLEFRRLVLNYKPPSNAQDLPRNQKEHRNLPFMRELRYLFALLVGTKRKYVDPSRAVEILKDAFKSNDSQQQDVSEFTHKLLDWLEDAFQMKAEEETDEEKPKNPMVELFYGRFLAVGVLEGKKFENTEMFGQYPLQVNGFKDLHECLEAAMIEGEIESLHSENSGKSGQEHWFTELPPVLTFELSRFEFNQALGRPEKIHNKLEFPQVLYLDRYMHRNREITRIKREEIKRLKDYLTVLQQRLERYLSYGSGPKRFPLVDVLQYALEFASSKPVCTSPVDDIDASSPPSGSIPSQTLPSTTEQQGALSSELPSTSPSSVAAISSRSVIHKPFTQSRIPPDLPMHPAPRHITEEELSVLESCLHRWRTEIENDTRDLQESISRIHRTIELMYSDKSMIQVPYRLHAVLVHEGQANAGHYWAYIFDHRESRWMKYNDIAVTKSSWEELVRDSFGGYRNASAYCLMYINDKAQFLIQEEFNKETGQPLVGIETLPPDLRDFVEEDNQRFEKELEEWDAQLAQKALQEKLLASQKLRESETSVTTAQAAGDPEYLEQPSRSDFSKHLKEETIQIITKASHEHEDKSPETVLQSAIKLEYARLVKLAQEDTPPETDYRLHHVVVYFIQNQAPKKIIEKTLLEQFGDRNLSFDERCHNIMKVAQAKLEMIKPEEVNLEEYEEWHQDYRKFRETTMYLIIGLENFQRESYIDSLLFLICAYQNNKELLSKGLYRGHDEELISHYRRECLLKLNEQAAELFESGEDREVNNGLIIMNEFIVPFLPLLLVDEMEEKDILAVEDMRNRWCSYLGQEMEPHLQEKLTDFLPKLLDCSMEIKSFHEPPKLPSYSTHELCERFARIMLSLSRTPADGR
Summary of the method: as §1

[5] = target: T4, USP28 (UniProt Q96RU2)
T4 sequence (whole entry): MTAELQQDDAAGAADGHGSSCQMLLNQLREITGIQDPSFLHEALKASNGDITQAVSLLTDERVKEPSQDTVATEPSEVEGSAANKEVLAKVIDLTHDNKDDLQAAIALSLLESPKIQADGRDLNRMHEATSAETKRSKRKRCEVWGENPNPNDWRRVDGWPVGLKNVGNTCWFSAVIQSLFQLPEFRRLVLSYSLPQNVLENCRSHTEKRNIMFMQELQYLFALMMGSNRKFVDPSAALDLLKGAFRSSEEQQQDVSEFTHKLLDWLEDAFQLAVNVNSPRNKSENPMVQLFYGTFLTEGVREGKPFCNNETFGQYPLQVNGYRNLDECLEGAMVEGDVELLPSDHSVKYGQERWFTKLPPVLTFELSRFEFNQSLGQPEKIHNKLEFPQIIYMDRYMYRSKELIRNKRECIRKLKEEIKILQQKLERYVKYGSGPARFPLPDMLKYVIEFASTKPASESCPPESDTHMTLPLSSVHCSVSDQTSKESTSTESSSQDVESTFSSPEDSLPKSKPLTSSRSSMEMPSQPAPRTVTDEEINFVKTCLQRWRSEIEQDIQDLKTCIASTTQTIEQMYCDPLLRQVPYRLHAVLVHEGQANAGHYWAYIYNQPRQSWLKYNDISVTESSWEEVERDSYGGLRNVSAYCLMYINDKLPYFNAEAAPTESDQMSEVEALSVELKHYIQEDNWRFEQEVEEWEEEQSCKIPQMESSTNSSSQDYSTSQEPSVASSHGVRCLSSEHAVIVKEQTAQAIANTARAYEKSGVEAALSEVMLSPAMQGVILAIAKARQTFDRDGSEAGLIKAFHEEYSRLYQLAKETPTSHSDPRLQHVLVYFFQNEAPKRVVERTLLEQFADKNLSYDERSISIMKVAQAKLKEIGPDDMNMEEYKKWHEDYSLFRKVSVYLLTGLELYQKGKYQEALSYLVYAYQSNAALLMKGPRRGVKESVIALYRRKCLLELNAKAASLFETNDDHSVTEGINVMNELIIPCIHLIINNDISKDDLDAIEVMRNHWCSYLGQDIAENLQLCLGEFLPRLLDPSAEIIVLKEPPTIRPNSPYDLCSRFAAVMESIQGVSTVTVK
Summary of the method: as §1

Measured: log2 ratio of Biotin-Ahx-Ub-VS probe labelling

Chain of USP24 (Q9UPU5 whole entry): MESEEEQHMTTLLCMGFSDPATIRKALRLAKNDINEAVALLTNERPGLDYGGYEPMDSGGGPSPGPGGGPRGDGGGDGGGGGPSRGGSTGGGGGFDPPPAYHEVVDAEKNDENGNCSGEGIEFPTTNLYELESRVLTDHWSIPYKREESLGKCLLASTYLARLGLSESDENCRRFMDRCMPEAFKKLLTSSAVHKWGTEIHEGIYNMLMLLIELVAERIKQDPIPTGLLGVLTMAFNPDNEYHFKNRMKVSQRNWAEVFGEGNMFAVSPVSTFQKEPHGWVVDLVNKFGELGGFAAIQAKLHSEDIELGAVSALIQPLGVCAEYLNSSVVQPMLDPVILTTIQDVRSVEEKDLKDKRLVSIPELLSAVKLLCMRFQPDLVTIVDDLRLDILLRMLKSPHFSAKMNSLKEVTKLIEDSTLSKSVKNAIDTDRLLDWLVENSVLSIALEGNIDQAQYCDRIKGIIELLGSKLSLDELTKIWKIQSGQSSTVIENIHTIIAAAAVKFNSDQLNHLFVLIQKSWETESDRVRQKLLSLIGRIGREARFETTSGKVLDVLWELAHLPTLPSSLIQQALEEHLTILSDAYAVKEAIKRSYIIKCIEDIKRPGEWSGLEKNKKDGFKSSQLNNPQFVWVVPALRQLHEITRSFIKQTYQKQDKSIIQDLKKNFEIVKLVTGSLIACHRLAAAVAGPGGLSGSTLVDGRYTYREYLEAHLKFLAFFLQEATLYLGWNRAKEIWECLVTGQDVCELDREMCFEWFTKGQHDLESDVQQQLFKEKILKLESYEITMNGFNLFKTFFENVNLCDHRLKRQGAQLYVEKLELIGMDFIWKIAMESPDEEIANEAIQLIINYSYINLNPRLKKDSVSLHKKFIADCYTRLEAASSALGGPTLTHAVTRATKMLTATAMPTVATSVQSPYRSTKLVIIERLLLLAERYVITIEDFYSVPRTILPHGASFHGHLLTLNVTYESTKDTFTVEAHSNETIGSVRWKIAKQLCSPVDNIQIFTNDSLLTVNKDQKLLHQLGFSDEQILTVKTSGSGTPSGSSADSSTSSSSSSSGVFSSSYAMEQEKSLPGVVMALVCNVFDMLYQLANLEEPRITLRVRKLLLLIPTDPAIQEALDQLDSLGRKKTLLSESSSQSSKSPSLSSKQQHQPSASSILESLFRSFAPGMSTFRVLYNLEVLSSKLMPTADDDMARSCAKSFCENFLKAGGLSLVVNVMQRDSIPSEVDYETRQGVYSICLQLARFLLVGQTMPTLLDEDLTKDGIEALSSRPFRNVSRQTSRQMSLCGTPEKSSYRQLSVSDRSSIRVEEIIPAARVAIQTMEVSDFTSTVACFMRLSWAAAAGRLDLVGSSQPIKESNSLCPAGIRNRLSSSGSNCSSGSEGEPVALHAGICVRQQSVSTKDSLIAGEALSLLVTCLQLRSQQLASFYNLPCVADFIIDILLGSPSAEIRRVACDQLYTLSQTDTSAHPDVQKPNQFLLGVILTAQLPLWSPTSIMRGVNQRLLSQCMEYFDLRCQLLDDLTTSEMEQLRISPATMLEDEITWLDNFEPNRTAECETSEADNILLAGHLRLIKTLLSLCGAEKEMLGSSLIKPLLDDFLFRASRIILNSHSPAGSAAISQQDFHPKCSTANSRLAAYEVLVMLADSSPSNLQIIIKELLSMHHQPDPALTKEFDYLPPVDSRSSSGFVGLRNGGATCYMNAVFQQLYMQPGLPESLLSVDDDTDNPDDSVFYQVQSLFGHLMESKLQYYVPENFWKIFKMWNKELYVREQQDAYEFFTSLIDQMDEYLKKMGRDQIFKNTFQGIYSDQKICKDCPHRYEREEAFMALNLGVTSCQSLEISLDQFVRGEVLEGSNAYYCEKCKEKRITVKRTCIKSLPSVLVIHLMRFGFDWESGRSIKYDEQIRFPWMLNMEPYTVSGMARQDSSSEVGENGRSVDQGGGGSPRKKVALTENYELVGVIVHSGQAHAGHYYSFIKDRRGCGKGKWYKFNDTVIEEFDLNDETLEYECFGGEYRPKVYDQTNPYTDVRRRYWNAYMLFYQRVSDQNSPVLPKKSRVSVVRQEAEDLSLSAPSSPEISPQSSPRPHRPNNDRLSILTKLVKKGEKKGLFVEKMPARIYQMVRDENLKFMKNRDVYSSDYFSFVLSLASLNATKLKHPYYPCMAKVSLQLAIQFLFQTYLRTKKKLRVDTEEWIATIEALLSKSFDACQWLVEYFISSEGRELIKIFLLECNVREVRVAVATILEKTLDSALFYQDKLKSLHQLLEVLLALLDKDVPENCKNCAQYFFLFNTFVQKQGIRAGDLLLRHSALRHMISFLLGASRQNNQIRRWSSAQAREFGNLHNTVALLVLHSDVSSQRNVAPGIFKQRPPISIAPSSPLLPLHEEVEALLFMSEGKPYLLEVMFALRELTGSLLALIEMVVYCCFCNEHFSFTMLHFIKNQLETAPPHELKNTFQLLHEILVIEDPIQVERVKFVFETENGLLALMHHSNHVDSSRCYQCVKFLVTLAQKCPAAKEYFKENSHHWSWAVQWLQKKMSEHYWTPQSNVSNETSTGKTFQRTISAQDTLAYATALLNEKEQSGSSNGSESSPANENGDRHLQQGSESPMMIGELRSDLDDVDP

CNC(=O)C1(NC(=O)CCl)CCCCC1
inactive: [1] 0.162 | [2] -0.0396 | [3] 0.0556 | [4] -0.118 | [5] -0.181
